From PubChem BioAssay (NCATS)
Records with an inconclusive call do not appear. Calls of active or inactive are those of the source. The call rests on the fitted dose curve; in most records, active means well fitted cell-killing curve with a large enough effect; inconclusive means small, poorly fitted or top-dose-only effect; inactive means flat fitted curve, though single readings scatter.

test: Cell Viability - LYMP2-022 (AID 987); details: LYMP2-022 lymphoblastoid cell viability; series mostly up to 92.2 µM; viability change, negative = cytotoxic: at the top concentration; further: nearly all actives have a fitted effect of over 55% in size;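 on viability change, negative = cytotoxic: 0% = DMSO alone and full effect = tetraoctylammonium bromide at 92 µM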
In short: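 Acute toxicity in a human lymphoblastoid line is scored as decreased intracellular ATP after 24 hr compound treatment at 37 C. ATP is measured by CellTiter-Glo luminescence; curves are fitted with the Hill equation to give AC50.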
Potency means the concentration at half of the fitted maximal effect.

| SMILES | viability change, negative = cytotoxic | Potency |
| --- | --- | --- |
| Cc1ncc([N+](=O)[O-])n1CCO | -2.28% (inactive) | – |
| NNC(=O)c1ccncc1 | -15.1% (inactive) | – |
| O=C(N[C@H](CO)[C@H](O)c1ccc([N+](=O)[O-])cc1)C(Cl)Cl | 2.63% (inactive) | – |
| Cc1noc(NS(=O)(=O)c2ccc(N)cc2)c1C | -6.61% (inactive) | – |
| NC(N)=NC(N)=NCCc1ccccc1 | -24% (inactive) | – |
| COc1ccc2cc3[n+](cc2c1OC)CCc1cc2c(cc1-3)OCO2 | – | 31.6 µM (active) |
| CC[C@H](C)C(=O)O[C@H]1C[C@@H](C)C=C2C=C[C@H](C)[C@H](CC[C@@H]3C[C@@H](O)CC(=O)O3)[C@H]21 | -28.2% (inactive) | – |
| N=C(N)c1ccc(OCCCCCOc2ccc(C(=N)N)cc2)cc1 | – | 39.8 µM (active) |
| Cc1ccnc2c1NC(=O)c1cccnc1N2C1CC1 | -16% (inactive) | – |
| O=C(O)c1cc(=O)[nH]c(=O)[nH]1 | -10.3% (inactive) | – |
| C[C@]12C=CC(=O)C=C1CC[C@@H]1[C@@H]2C(=O)C[C@@]2(C)[C@H]1CC[C@]2(O)C(=O)CO | -14.7% (inactive) | – |
| CCc1cc(C(N)=S)ccn1 | -1.01% (inactive) | – |
| Cc1nnc(NS(=O)(=O)c2ccc(N)cc2)s1 | -2.36% (inactive) | – |
| Cc1cc(NS(=O)(=O)c2ccc(N)cc2)no1 | -5.7% (inactive) | – |
| CC1=NN(c2ccccc2)C(=O)C1 | -20.9% (inactive) | – |
| CN(C)c1ccc(C(=C2C=CC(=[N+](C)C)C=C2)c2ccc(N(C)C)cc2)cc1 | – | 0.794 µM (active) |
